Results: PubChem BioAssay
This is one part of the list. Calls of active or inactive are those of the source.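 The calls were made as follows, unless noted: active = under 65% GFP response relative to DMSO; inconclusive = yeast strain with under 70 measured events; inactive = the rest.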

Assay: retest of hits on RPL19A-GFP strain – cell-based, S. cerevisiae, flow cytometry, second cherry pick, confirmation (AID 2623);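 also: median GFP channel fluorescence per well over the all cells gate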
Conditions: 3 h, at 10 µM, hits give low values, 100% means same as DMSO wells

Compound | GFP response vs DMSO
CCc1nnc(SCc2cccc(F)c2)nc1CC | 95.5% (inactive)
COc1ccc(C)cc1NC(=O)CSc1nc(SC)ns1 | 100% (inactive)
COC(=O)C[n+]1cccc2ccccc21 | 100% (inactive)
Cc1cc(C)c2nc3nc(C)cc(C)c3c(N)c2c1 | 76.7% (inactive)
COc1ccc(C2(C)ON(c3ccccc3C(F)(F)F)C2=O)cc1 (configuration not stated) | 100% (inactive)
CCCCNc1c(-c2cccc(Sc3ccc(OC)cc3)c2)nc2ccccn12 | 92.7% (inactive)
C#CCOCCOCCOCCNc1nc(N2CCN(C(=O)CCCCCCCCCCNC(=O)[C@H](CCCCN)n3cc(C)nn3)CC2)nc(N2CCN(C(=O)CCCCCCCCCCNC(=O)[C@H](CO)n3cc(CCCSC)nn3)CC2)n1 | 97.6% (inactive)
O=C(Nc1nnc(-c2ccc(Cl)cc2)o1)c1ccccc1Br | 99.6% (inactive)
Cc1ccc(S/C(=N\S(=O)(=O)c2ccc(Cl)cc2)c2ccccc2)cc1 | 98% (inactive)
CC1=C/C(=N\OS(=O)(=O)c2ccccc2)C=CC1=O | 103% (inactive)
CCC(=C/c1sc2ccc3ccccc3c2[n+]1C)/C=C1\Sc2ccc3ccccc3c2N1C | 451% (inactive)
COc1ccc(-c2nc(CS(=O)(=O)CC(=O)NCc3cccc(Br)c3)c(C)o2)cc1 | 101% (inactive)
Cc1ccc2nc(N(CCN(C)C)C(=O)C3=COCCO3)sc2c1 | 98.9% (inactive)
COc1ccc(CCNC(=O)CS(=O)(=O)Cc2nc(-c3ccc(C)cc3)oc2C)cc1OC | 95.5% (inactive)
COc1ccc2nc(N3CCN(C(=O)c4ccc([N+](=O)[O-])o4)CC3)sc2c1 | 87% (inactive)
O=C(NC(=S)NC1CCS(=O)(=O)C1)c1cccc([N+](=O)[O-])c1 (configuration not stated) | 101% (inactive)
CCOC(=O)c1cnc(SCC(=O)NCc2ccco2)nc1N | 96.8% (inactive)
CCN1/C(=C/c2ccc3ccc(C)cc3[n+]2CC)Sc2ccccc21 | 136% (inactive)
CC(Oc1ccc2ccccc2c1)C(=O)NNC(=S)NC(=O)c1ccco1 (configuration not stated) | 101% (inactive)
Clc1cccc(CN2COc3c(cc(Cl)c4cccnc34)C2)c1 | 101% (inactive)
CC(C)[C@@H]1COC(c2cccc(C3=N[C@H](C(C)C)CO3)c2)=N1 | 101% (inactive)
CCn1c(SCCC(C)C)nnc1-c1c[nH]c2ccccc12 | 96.3% (inactive)
CN(Cc1ccccc1)C(=O)C(=O)c1cn(CC(=O)N2CCCC2)c2ccccc12 | 95% (inactive)
COc1cccc(/C=N/Nc2ncc(C(F)(F)F)cc2Cl)c1O | 102% (inactive)
O=C(COc1cccnc1[N+](=O)[O-])Nc1ccc(Cl)cc1F | 99.5% (inactive)
CCCn1nc(C(=O)NNC(=O)CCOc2ccccc2OCC)c2ccccc2c1=O | 102% (inactive)

Assay: yeast TOR pathway CIT2-GFP reporter modulation – flow cytometry, second cherry pick, single plex, confirmation (AID 2624;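 active = GFP response vs DMSO above about 150%, limit read from the data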;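 also: median green fluorescence per well over all gated yeast cells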)
Conditions: S. cerevisiae CIT2-GFP strain, 3 h, at 10 µM, hits give high values, DMSO control wells read 100%

Compound | GFP response vs DMSO
CCc1nnc(SCc2cccc(F)c2)nc1CC | 89% (inactive)
COc1ccc(C)cc1NC(=O)CSc1nc(SC)ns1 | 102% (inactive)
COC(=O)C[n+]1cccc2ccccc21 | 118% (inactive)
Cc1cc(C)c2nc3nc(C)cc(C)c3c(N)c2c1 | 93.9% (inactive)
COc1ccc(C2(C)ON(c3ccccc3C(F)(F)F)C2=O)cc1 (configuration not stated) | 100% (inactive)
CCCCNc1c(-c2cccc(Sc3ccc(OC)cc3)c2)nc2ccccn12 | 120% (inactive)
C#CCOCCOCCOCCNc1nc(N2CCN(C(=O)CCCCCCCCCCNC(=O)[C@H](CCCCN)n3cc(C)nn3)CC2)nc(N2CCN(C(=O)CCCCCCCCCCNC(=O)[C@H](CO)n3cc(CCCSC)nn3)CC2)n1 | 110% (inactive)
O=C(Nc1nnc(-c2ccc(Cl)cc2)o1)c1ccccc1Br | 133% (inactive)
Cc1ccc(S/C(=N\S(=O)(=O)c2ccc(Cl)cc2)c2ccccc2)cc1 | 107% (inactive)
CC1=C/C(=N\OS(=O)(=O)c2ccccc2)C=CC1=O | 109% (inactive)
CCC(=C/c1sc2ccc3ccccc3c2[n+]1C)/C=C1\Sc2ccc3ccccc3c2N1C | 303% (active)
COc1ccc(-c2nc(CS(=O)(=O)CC(=O)NCc3cccc(Br)c3)c(C)o2)cc1 | 113% (inactive)
Cc1ccc2nc(N(CCN(C)C)C(=O)C3=COCCO3)sc2c1 | 103% (inactive)
COc1ccc(CCNC(=O)CS(=O)(=O)Cc2nc(-c3ccc(C)cc3)oc2C)cc1OC | 100% (inactive)
COc1ccc2nc(N3CCN(C(=O)c4ccc([N+](=O)[O-])o4)CC3)sc2c1 | 243% (active)
O=C(NC(=S)NC1CCS(=O)(=O)C1)c1cccc([N+](=O)[O-])c1 (configuration not stated) | 105% (inactive)
CCOC(=O)c1cnc(SCC(=O)NCc2ccco2)nc1N | 111% (inactive)
CCN1/C(=C/c2ccc3ccc(C)cc3[n+]2CC)Sc2ccccc21 | 1630% (active)
CC(Oc1ccc2ccccc2c1)C(=O)NNC(=S)NC(=O)c1ccco1 (configuration not stated) | 187% (active)
Clc1cccc(CN2COc3c(cc(Cl)c4cccnc34)C2)c1 | 95% (inactive)
CC(C)[C@@H]1COC(c2cccc(C3=N[C@H](C(C)C)CO3)c2)=N1 | 97.2% (inactive)
CCn1c(SCCC(C)C)nnc1-c1c[nH]c2ccccc12 | 100% (inactive)
CN(Cc1ccccc1)C(=O)C(=O)c1cn(CC(=O)N2CCCC2)c2ccccc12 | 103% (inactive)
COc1cccc(/C=N/Nc2ncc(C(F)(F)F)cc2Cl)c1O | 132% (inactive)
O=C(COc1cccnc1[N+](=O)[O-])Nc1ccc(Cl)cc1F | 103% (inactive)
CCCn1nc(C(=O)NNC(=O)CCOc2ccccc2OCC)c2ccccc2c1=O | 121% (inactive)
